Holding throughout (assay): DAPPL (digital affinity profiling via proximity ligation, sequencing); 10 mM Tris-HCl pH 7.5, 50 mM NaCl, 1 mM DTT, 4% glycerol, room temperature, 30 min; GST-TFs on glutathione beads, 16-mer random dsDNA library, 0.1% formaldehyde crosslink after washing; high values mean tight binding
Settings in all cases: protein: recombinant; tags: N-terminal GST; dsDNA, one strand shown

In one test the target is T1, FLI1 (Homo sapiens, UniProt Q01543 1-452).
T1 sequence: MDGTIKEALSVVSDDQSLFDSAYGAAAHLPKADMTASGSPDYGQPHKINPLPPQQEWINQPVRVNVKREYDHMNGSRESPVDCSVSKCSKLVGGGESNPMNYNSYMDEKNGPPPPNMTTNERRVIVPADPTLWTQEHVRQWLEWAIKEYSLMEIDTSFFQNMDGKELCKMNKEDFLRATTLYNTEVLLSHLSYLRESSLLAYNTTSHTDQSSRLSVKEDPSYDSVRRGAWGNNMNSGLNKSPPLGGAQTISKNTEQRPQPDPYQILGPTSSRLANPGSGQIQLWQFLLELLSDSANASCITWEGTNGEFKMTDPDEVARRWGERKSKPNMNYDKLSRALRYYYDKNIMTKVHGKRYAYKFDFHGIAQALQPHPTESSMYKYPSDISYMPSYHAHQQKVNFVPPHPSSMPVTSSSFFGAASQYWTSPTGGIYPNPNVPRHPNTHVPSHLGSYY
The procedure, abridged:
(§1)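 Pools were built from human transcription factors expressed in yeast as GST fusions, captured on glutathione beads and DNA-barcoded, along with a tag-only sample. Incubation with 200 nmole of a 16-mer random double-stranded DNA library lasted 30 min at room temperature in Tris/NaCl/DTT/glycerol buffer, and was followed by washing, 0.1% formaldehyde crosslinking, proximity ligation, PCR amplification and Illumina NextSeq500 sequencing. Binding signal is the quotient of each hexamer's read frequency for a factor and its frequency for the tag-only sample.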

For another test, the target named is T2, ELK1 (Homo sapiens, UniProt P19419 1-428).
T2 sequence: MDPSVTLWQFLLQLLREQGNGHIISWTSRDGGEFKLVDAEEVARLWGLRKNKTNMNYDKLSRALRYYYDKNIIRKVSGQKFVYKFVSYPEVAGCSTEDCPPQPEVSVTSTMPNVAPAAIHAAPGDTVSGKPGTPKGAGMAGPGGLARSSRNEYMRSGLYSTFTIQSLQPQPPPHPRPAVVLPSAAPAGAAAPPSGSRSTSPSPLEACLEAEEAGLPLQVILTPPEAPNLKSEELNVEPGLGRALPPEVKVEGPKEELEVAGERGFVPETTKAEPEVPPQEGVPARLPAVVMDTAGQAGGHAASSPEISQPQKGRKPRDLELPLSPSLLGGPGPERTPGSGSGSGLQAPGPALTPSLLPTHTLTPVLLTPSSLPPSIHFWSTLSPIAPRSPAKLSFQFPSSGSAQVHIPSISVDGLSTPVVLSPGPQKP
The procedure, abridged:
as §1

A further test has as its target T3, GABPA (Homo sapiens, UniProt Q06546 1-454).
T3 sequence: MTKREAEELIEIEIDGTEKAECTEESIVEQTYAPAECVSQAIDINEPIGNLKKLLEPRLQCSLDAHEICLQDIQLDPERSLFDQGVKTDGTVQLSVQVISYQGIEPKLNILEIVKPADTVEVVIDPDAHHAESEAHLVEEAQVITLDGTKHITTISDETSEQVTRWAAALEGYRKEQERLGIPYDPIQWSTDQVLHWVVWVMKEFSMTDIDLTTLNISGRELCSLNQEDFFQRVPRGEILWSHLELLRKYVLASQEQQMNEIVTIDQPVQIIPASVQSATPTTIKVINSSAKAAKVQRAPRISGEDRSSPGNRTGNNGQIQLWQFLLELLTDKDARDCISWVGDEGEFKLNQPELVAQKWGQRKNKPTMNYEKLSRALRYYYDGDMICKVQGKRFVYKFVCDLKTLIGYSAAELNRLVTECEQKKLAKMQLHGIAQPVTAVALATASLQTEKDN
The procedure, abridged: as §1

In the next test the target is T4, ERG (Homo sapiens, UniProt P11308 1-479).
T4 sequence: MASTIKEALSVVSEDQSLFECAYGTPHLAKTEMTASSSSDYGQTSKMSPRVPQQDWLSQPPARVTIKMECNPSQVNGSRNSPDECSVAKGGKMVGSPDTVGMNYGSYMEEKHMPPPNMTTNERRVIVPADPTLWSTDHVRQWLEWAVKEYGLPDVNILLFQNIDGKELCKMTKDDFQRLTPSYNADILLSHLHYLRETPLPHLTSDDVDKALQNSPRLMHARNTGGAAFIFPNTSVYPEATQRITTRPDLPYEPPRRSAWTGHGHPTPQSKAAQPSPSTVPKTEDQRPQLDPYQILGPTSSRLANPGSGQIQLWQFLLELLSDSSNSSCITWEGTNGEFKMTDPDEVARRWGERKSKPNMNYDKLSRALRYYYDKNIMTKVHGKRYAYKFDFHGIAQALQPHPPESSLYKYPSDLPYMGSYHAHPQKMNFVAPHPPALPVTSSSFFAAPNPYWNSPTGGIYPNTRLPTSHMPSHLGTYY
In short, it runs like this:
as §1

For a further test, the target named is ELF1 (Homo sapiens, UniProt P32519 1-619). In short, it runs like this:
as §1

A further test addresses T5, EHF (Homo sapiens, UniProt Q9NZC4 1-300).
T5 sequence: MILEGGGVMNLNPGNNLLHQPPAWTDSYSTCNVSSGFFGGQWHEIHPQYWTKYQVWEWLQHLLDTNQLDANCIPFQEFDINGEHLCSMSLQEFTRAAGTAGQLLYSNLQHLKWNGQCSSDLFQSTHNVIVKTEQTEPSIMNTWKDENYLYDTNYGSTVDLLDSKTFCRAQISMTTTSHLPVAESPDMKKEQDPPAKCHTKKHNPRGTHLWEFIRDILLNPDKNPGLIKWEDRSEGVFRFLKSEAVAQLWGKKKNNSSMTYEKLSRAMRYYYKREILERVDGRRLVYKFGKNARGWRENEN
The procedure, abridged:
as §1

The target of a further test is SPI1 (Homo sapiens, UniProt P17947 1-270). In short, it runs like this:
as §1

A further test addresses SPIB (Homo sapiens, UniProt Q01892 1-262). In short, it runs like this:
as §1

The next test has as its target T6, ELK3 (Homo sapiens, UniProt P41970 1-407).
T6 sequence: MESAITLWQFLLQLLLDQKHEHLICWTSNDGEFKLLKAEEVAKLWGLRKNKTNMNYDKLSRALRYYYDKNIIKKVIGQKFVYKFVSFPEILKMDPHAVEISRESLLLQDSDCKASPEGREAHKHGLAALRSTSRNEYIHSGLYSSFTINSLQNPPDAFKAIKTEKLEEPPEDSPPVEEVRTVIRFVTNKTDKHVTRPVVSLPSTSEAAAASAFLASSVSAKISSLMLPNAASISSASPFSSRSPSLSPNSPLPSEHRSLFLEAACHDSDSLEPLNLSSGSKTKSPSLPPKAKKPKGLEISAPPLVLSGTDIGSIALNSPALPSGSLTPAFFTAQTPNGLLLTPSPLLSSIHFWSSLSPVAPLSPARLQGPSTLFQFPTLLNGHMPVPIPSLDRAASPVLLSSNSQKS
The procedure, abridged: as §1

Sequence of SPIB (Q01892 whole entry): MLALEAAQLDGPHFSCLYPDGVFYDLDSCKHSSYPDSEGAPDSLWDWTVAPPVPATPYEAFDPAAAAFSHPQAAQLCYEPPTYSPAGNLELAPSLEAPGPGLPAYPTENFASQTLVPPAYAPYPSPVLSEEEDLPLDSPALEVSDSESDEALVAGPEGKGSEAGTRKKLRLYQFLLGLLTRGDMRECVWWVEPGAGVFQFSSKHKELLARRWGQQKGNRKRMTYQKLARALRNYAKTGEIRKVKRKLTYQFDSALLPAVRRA
Sequence of ELF1 (P32519 whole entry): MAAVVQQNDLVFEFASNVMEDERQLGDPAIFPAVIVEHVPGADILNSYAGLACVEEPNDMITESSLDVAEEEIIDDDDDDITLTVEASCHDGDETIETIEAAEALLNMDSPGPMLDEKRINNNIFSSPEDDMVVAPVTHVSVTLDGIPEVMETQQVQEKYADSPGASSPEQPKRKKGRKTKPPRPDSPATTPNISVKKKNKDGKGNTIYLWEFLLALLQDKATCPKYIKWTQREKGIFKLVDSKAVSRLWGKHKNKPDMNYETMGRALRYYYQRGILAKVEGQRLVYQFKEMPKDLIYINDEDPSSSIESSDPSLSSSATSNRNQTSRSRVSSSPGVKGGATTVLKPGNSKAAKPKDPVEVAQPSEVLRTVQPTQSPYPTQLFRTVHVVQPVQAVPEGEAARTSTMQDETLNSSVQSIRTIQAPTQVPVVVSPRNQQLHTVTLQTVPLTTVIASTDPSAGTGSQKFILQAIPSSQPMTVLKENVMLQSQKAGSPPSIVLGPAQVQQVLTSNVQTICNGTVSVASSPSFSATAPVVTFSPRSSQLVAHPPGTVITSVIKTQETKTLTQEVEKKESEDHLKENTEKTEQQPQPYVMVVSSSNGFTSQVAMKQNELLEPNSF

Turning to TGGTTC, the binding signal with FLI1 is 1.45 fold enrichment (6-mer frequency, TF over GST control); in the test with ELK1, 1.33 fold enrichment (6-mer frequency, TF over GST control); with GABPA it was 1.35 fold enrichment (6-mer frequency, TF over GST control); with ERG it was 1.29 fold enrichment (6-mer frequency, TF over GST control); with ELF1, 1.28 fold enrichment (6-mer frequency, TF over GST control); with EHF, 1.31 fold enrichment (6-mer frequency, TF over GST control). The binding signal with SPI1 is 1.32 fold enrichment (6-mer frequency, TF over GST control); in the test with SPIB, 1.37 fold enrichment (6-mer frequency, TF over GST control); in the test with ELK3 it was 1.32 fold enrichment (6-mer frequency, TF over GST control).
In the case of CGCTCA, the binding signal with FLI1 was 1.13 fold enrichment (6-mer frequency, TF over GST control); in the test with ELK1, 1.21 fold enrichment (6-mer frequency, TF over GST control); with GABPA, 1.16 fold enrichment (6-mer frequency, TF over GST control); with ERG, 1.25 fold enrichment (6-mer frequency, TF over GST control); with ELF1, 1.13 fold enrichment (6-mer frequency, TF over GST control); in the test with EHF it was 1.18 fold enrichment (6-mer frequency, TF over GST control). The binding signal with SPI1 was 1.16 fold enrichment (6-mer frequency, TF over GST control); with SPIB it was 1.16 fold enrichment (6-mer frequency, TF over GST control); with ELK3, 1.13 fold enrichment (6-mer frequency, TF over GST control).
Take ACGCCC: the binding signal with FLI1 was 1.22 fold enrichment (6-mer frequency, TF over GST control); in the test with ELK1, 1.21 fold enrichment (6-mer frequency, TF over GST control); with GABPA, 1.25 fold enrichment (6-mer frequency, TF over GST control); with ERG, 1.11 fold enrichment (6-mer frequency, TF over GST control); with ELF1 it was 1.21 fold enrichment (6-mer frequency, TF over GST control); with EHF, 1.18 fold enrichment (6-mer frequency, TF over GST control). The binding signal with SPI1 was 1.11 fold enrichment (6-mer frequency, TF over GST control); with SPIB it was 1.14 fold enrichment (6-mer frequency, TF over GST control); with ELK3, 1.11 fold enrichment (6-mer frequency, TF over GST control).
Take TTTTGA: the binding signal was 1.13 fold enrichment (6-mer frequency, TF over GST control) with FLI1; 1.18 fold enrichment (6-mer frequency, TF over GST control) with ELK1; 1.13 fold enrichment (6-mer frequency, TF over GST control) with GABPA; 1.11 fold enrichment (6-mer frequency, TF over GST control) with ERG; 1.17 fold enrichment (6-mer frequency, TF over GST control) with ELF1; 1.17 fold enrichment (6-mer frequency, TF over GST control) with EHF. In addition, the binding signal is 1.13 fold enrichment (6-mer frequency, TF over GST control) in the test with SPI1; 1.04 fold enrichment (6-mer frequency, TF over GST control) with SPIB; 1.06 fold enrichment (6-mer frequency, TF over GST control) in the test with ELK3.
Regarding TTGTAG, the binding signal in the test with FLI1 is 1.13 fold enrichment (6-mer frequency, TF over GST control); with ELK1, 1.19 fold enrichment (6-mer frequency, TF over GST control); in the test with GABPA, 1.12 fold enrichment (6-mer frequency, TF over GST control); with ERG it was 1.12 fold enrichment (6-mer frequency, TF over GST control); in the test with ELF1, 1.14 fold enrichment (6-mer frequency, TF over GST control); in the test with EHF, 1.11 fold enrichment (6-mer frequency, TF over GST control). Also, the binding signal with SPI1 was 1.07 fold enrichment (6-mer frequency, TF over GST control); in the test with SPIB, 1.23 fold enrichment (6-mer frequency, TF over GST control); in the test with ELK3, 1.2 fold enrichment (6-mer frequency, TF over GST control).
For the sequence TCACAA, the binding signal is 1.18 fold enrichment (6-mer frequency, TF over GST control) with FLI1; 1.14 fold enrichment (6-mer frequency, TF over GST control) with ELK1; 1.21 fold enrichment (6-mer frequency, TF over GST control) with GABPA; 1.11 fold enrichment (6-mer frequency, TF over GST control) in the test with ERG; 1.23 fold enrichment (6-mer frequency, TF over GST control) with ELF1; 1.11 fold enrichment (6-mer frequency, TF over GST control) with EHF. The binding signal with SPI1 is 1.06 fold enrichment (6-mer frequency, TF over GST control); with SPIB it was 1.13 fold enrichment (6-mer frequency, TF over GST control); with ELK3 it was 1.17 fold enrichment (6-mer frequency, TF over GST control).
On to CGCCGA, for which the binding signal was 1.19 fold enrichment (6-mer frequency, TF over GST control) in the test with FLI1; 1.2 fold enrichment (6-mer frequency, TF over GST control) with ELK1; 1.26 fold enrichment (6-mer frequency, TF over GST control) with GABPA; 1.1 fold enrichment (6-mer frequency, TF over GST control) with ERG; 1.19 fold enrichment (6-mer frequency, TF over GST control) in the test with ELF1; 1.22 fold enrichment (6-mer frequency, TF over GST control) in the test with EHF. For the same sequence, the binding signal is 1.16 fold enrichment (6-mer frequency, TF over GST control) in the test with SPI1; 1.18 fold enrichment (6-mer frequency, TF over GST control) with SPIB; 1.22 fold enrichment (6-mer frequency, TF over GST control) with ELK3.
As for CTAACG, the binding signal is 1.22 fold enrichment (6-mer frequency, TF over GST control) with FLI1; 1.23 fold enrichment (6-mer frequency, TF over GST control) with ELK1; 1.09 fold enrichment (6-mer frequency, TF over GST control) in the test with GABPA; 1.21 fold enrichment (6-mer frequency, TF over GST control) with ERG; 1.13 fold enrichment (6-mer frequency, TF over GST control) with ELF1; 1.13 fold enrichment (6-mer frequency, TF over GST control) with EHF. The binding signal with SPI1 is 1.26 fold enrichment (6-mer frequency, TF over GST control); in the test with SPIB, 1.11 fold enrichment (6-mer frequency, TF over GST control); with ELK3, 1.19 fold enrichment (6-mer frequency, TF over GST control).

The values are drawn from paper PMC7862700, “An all-to-all approach to the identification of sequence-specific readers for epigenetic DNA modifications on cytosine”.
